Bioassay records from PubChem BioAssay.
Hits are enriched below; roughly 1.3% of the tested compounds scored in any of these assays.
EBV gp42 inh: EBV gp42 inhibition; Q1HVG2; Fluorescence polarization binding assay, mP read-out; inhibition, % (tested at 21.74 µM); 0.42% of 220,000 active; in the data active means inhibition above about 50%
Target sequence (Q1HVG2 whole entry, looked up): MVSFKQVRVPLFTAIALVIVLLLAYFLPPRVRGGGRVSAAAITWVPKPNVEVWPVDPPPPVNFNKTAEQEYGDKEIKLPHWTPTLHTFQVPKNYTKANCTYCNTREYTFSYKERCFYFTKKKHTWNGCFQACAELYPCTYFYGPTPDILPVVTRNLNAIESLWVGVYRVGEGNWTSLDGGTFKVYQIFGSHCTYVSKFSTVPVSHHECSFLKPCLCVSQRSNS
Bcl-xL primary: blocks human Bcl-xL binding to Bim BH3 peptide; inhibition, % at 10.9 µM; AID 2129; GST-Bcl-xL / FITC-Bim BH3 peptide fluorescence polarization; 0.7% of 320,000 active; Q07817;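 active means inhibition above the mean of all tested compounds plus 3 SD, cutoff set per campaign, cut at about 30% in these data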;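 further: inhibitors lower millipolarization by displacing the labeled peptide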
Target sequence (Q07817 whole entry, looked up): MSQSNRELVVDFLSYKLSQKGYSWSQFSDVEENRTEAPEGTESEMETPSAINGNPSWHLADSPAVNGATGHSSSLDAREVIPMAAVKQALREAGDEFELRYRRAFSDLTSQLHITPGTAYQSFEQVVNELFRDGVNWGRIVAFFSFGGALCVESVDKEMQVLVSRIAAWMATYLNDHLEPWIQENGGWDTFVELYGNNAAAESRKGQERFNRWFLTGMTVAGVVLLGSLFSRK
MCL1 BIM primary: MCL1-BIM-BH3 interaction inhibition (human). 0.68% of 320,000 active. Q07820. GST-MCL1 / FITC-Bim-BH3 fluorescence polarization. inhibition, % at 10.9 µM;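 active means inhibition above the mean inhibition of all tested compounds plus 3 SD, set per campaign, cut at about 40% in these data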;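 further: higher means more loss of mP so more displacement of Bim peptide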
GLD-1 RNA inh: GLD-1-TGE RNA interaction inhibition (C. elegans); 0.44% of 320,000 active; inhibition, % at 5.96 µM; purified GLD-1 + fluorescein TGE RNA, fluorescence polarization; AID 2280;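 active means percent inhibition above a per-plate cutoff, the plate mean of test compounds plus 3 SD, cut at about 30% in these data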
MEX-5 binding: C. elegans MEX-5 TCR-2 RNA binding activity. Q9XUB2. activity score (negative = inhibition of binding), % at 10 µM. MEX-5/FITC-TCR2 RNA binding, fluorescence polarization; stronger effect = lower value. 0.38% of 300,000 active;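 active means inhibition past about -25% in most replicates, and total fluorescence under double the plate's negative control median, limit read from the data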
GLD1 RNA confirm: confirmation of C. elegans GLD-1 TGE RNA binding inhibitors; shares compounds with GLD-1 RNA inh; GLD-1/FL-TGE RNA fluorescence polarization, biochemical; inhibition, % at 5.96 µM; 10% of 550 active;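 active means average inhibition across triplicates above the hit cutoff set in the primary screen, cut at about 32% in these data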
Each line names hits and unclear results; the compound was inactive in the other large screens (follow-up assays come after a bar, where shown).

CCOc1ccc(S(=O)(=O)Nc2nc3ccc(OC)cc3s2)cc1	GLD-1 RNA inh 39 | GLD1 RNA confirm inactive
CC(C)N1C(=O)C2ON(c3ccccc3)C(c3cccs3)C2C1=O (centres undefined)	GLD-1 RNA inh 38 | GLD1 RNA confirm inactive
CC1CCN(CCCNC(=O)c2cc3c(=O)n(C)c4ccccc4c3n2C)CC1	none
CCc1c(C)sc(NC(=O)OC)c1C(=O)N1CCCCC1	Bcl-xL primary 37, MCL1 BIM primary 41, GLD-1 RNA inh 33 (no result: MEX-5 binding) | GLD1 RNA confirm inactive
COc1ccc(Br)cc1C(=O)Nc1ccc(N2CCN(S(C)(=O)=O)CC2)cc1	none
O=C(O)c1ccccc1C(=O)Nc1ccc(-c2csc(-c3ccccc3)n2)cc1	GLD-1 RNA inh 94 | GLD1 RNA confirm inactive
O=C(O)C1Sc2[nH]c(=O)sc2C2c3cc(Br)ccc3OC(=O)C12 (centres undefined)	Bcl-xL primary 38, MCL1 BIM primary 45, GLD-1 RNA inh 54 (no result: MEX-5 binding) | GLD1 RNA confirm inactive
COc1cccc(CN2C(=O)c3ccccc3S2(=O)=O)c1	none (no result: EBV gp42 inh)
O=C(CSc1ccccc1)NCC1(N2CCOCC2)CCCCC1	none (no result: EBV gp42 inh)
CC(NS(=O)(=O)OCC(Cl)(Cl)Cl)c1ccc(C(C)(C)C)cc1 (centres undefined)	none (no result: EBV gp42 inh)
CCN1CCN(C(=O)C(C)Nc2cc(Cl)c(OC)cc2OC)CC1 (centres undefined)	Bcl-xL primary 53, MCL1 BIM primary 48, GLD-1 RNA inh 36 | GLD1 RNA confirm inactive
Cc1ccc(S(=O)(=O)C(C#N)c2nc3ccccc3nc2OC(C)C)cc1 (centres undefined)	none
CC(=O)Nc1ccc(N2C(=O)c3cccc(NC(C)=O)c3C2=O)cc1	GLD-1 RNA inh 51 | GLD1 RNA confirm inactive
Nc1ccn(Cc2ccc(F)cc2)n1	none
O=C(OCC(=O)N1CCN(c2ccccc2)CC1)c1ccccc1NCCO	none (no result: EBV gp42 inh)
CC(=O)c1ccc(NC(=O)CCn2c(=S)oc3ccccc32)cc1	GLD-1 RNA inh 43 (no result: EBV gp42 inh) | GLD1 RNA confirm inactive
CCOC(=O)c1c(C)nc2sc3c(=O)n(-c4ccc(C(C)=O)cc4)cnc3c2c1-c1ccc(OC)cc1	Bcl-xL primary 31, GLD-1 RNA inh 43 | GLD1 RNA confirm inactive
CCc1ccc(CN(C)C(=O)CCc2nc3ccccc3n(-c3ccc(OC)cc3)c2=O)cc1	none
CCC1(c2ccc(F)cc2)NC(=O)N(CC(=O)N2CCN(C(=O)c3ccco3)CC2)C1=O (centres undefined)	none (no result: EBV gp42 inh, Bcl-xL primary, MCL1 BIM primary, MEX-5 binding)
CNc1c(NS(=O)(=O)c2cc(Cl)ccc2OC)c(=O)oc2ccccc12	none (no result: EBV gp42 inh)
O=S(=O)(c1ccc(Cl)c(C(F)(F)F)c1)N1CCN(CC(O)COc2ccccc2F)CC1 (centres undefined)	none (no result: EBV gp42 inh)
Cc1ccc(-c2nc(CS(=O)(=O)CC(=O)NCCN3CCCC3)c(C)o2)cc1	none (no result: EBV gp42 inh)
CC(C)=CCc1cc([C@@H]2CC(=O)c3ccc(O)c(CC=C(C)C)c3O2)ccc1O	GLD-1 RNA inh 43 (no result: EBV gp42 inh) | GLD1 RNA confirm inactive
O=C(Nc1sc2c(c1C(=O)O)CCC2)c1ccccc1	GLD-1 RNA inh 49 | GLD1 RNA confirm inactive
CNC(=O)/C(C#N)=C/c1ccc(-c2ccccc2[N+](=O)[O-])o1	none
Nc1ccc2nc(CCCCCCc3nc4ccc(N)cc4[nH]3)[nH]c2c1	none
CCCC(=O)Nc1cc(Cl)ccc1N1CCN(C(=O)CC)CC1	none
O=C(NCc1nc2ccccc2[nH]1)C1=C[C@@H](C2CCCCC2)C[C@@H](OCCCCO)O1	GLD-1 RNA inh 85 | GLD1 RNA confirm inactive
Cc1cccc(N2CCN(C(=O)C3COc4ccccc4O3)CC2)c1C (centres undefined)	GLD-1 RNA inh 100 | GLD1 RNA confirm inactive
Clc1cccc(C2Nc3cccc4cccc(c34)N2)c1Cl	none (no result: EBV gp42 inh)
CCc1nnc(NC(=O)CSc2ncc(-c3ccccc3)n2CC)s1	none
C=CCc1cccc(/C=N/n2c(C)nnc2C)c1O	GLD-1 RNA inh 31 | GLD1 RNA confirm 35
Cc1ccc(NC(=O)CN2C(=O)N/C(=C/c3ccc(C)o3)C2=O)cc1	GLD-1 RNA inh 38 | GLD1 RNA confirm inactive
CCOc1ccc(NC(=O)CC2S/C(=N/N=C3CCCCCC3)NC2=O)cc1 (centres undefined)	GLD-1 RNA inh 39 (no result: EBV gp42 inh) | GLD1 RNA confirm inactive
N#CC1=C(N)C2=CCCC[C@H]2[C@H](c2ccc(Br)cc2)C1(C#N)C#N	Bcl-xL primary 40, GLD-1 RNA inh 37 (no result: MEX-5 binding) | GLD1 RNA confirm inactive
Cc1ccnc2ccc(SC(F)(F)F)cc12	none
NC(=O)c1c(NC(=O)C2CCCO2)sc2c1CCC2 (centres undefined)	none
Cc1cc(C)c(S(C)(=O)=O)c(=O)[nH]1	none
CC(C)c1ccc(/C=N/n2nnnc2Nc2ccccc2)cc1	Bcl-xL primary 43, GLD-1 RNA inh 49 | GLD1 RNA confirm inactive
Cc1c(O)ccc(-c2n[nH]c(C(=O)O)c2-c2nc3ccccc3s2)c1O	GLD-1 RNA inh 44, MEX-5 binding -58 | GLD1 RNA confirm 51
CC(=O)c1c(C)[nH]c(C(=O)OCC(=O)Nc2cc(Cl)ccc2[N+](=O)[O-])c1C	GLD-1 RNA inh 34 | GLD1 RNA confirm inactive
O=[N+]([O-])c1c(Nc2ccccn2)cc(Cl)c2nonc12	GLD-1 RNA inh 43 | GLD1 RNA confirm inactive
CC(=O)Nc1oc(-c2cccc3ccccc23)nc1C#N	none (no result: EBV gp42 inh, MEX-5 binding)
